Test results published in PubChem BioAssay (EPA / NIEHS).
Activity calls are given as the source filed them. Rule for the calls: active = hit-call score of the fitted dose curve at least 0.9, where 1 is the maximum; inactive = score below 0.9.

Experiment: ATG_TAL_CIS: Attagene CIS-FACTORIAL HepG2 Assay for human TAL Basal Promoter (AID 2282966);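 note: background control endpoint measuring basal TAL promoter reporter mRNA not a specific factor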
Conditions: HepG2 Attagene cis-factorial TAL promoter reporter; actives raise or lower the signal
Procedure, shortened: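 Background-control endpoint: basal TAL promoter reporter transcripts in transiently transfected HepG2, measured 24 h after dosing. Read-out by RT-PCR with fluorescent primer extension and capillary electrophoresis; gain or loss of signal fitted relative to DMSO.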

Row | Structure (SMILES) | outcome | AC50
1 | CN(C)C(=O)C1(N2CCCCC2)CCN(CC[C@@]2(c3ccc(Cl)c(Cl)c3)CN(C(=O)c3ccccc3)CCO2)CC1 | inactive | –
2 | O=C1O[C@H]([C@@H](O)CO)C(O)=C1O | inactive | –
3 | c1ccc2n[nH]nc2c1 | inactive | –
4 | Oc1ccc2ccccc2c1 | inactive | –
5 | CCOC(=O)O[C@H](C)OC(=O)c1ccc2c(c1)cc(C(=O)NC1CCN(C(C)C)CC1)n2Cc1cc(-c2ccc(Cl)s2)on1 | inactive | –
6 | CC(=O)N1CCN(c2ccc(OC[C@H]3CO[C@](Cn4ccnc4)(c4ccc(Cl)cc4Cl)O3)cc2)CC1 | inactive | –
7 | Clc1ccccc1C(c1ccccc1)(c1ccccc1)n1ccnc1 | inactive | –
8 | COCC(C)OCC(C)OCC(C)O (configuration not stated) | inactive | –
9 | O=C(O)c1ccccc1C(=O)OCc1ccccc1 | inactive | –
10 | CC(O)CC(C)(C)O (configuration not stated) | inactive | –
11 | Cc1ccc(C(C)C)cc1 | inactive | –
12 | CC(C)(C)c1cc(/C=C2\SC(N)=NC2=O)cc(C(C)(C)C)c1O | inactive | –
13 | CN1C(=O)N(c2ccccc2Br)Cc2cnc(Nc3ccc4c(c3)OCC(CO)O4)nc21 (configuration not stated) | – | 12.4 µM (active)
14 | Cc1cc2c(cc1C(F)(F)F)N(C(=O)Nc1ccc(Oc3cccnc3C)nc1)CC2 | inactive | –
15 | CCCCOC(=O)CC(CC(=O)OCCCC)(OC(C)=O)C(=O)OCCCC | inactive | –
16 | Cc1cn([C@H]2C[C@H](N=[N+]=[N-])[C@@H](CO)O2)c(=O)[nH]c1=O | inactive | –
17 | CCCCCCCCCCCC[N+](C)(C)C | inactive | –
18 | NC(=O)c1nc(-c2cccc(-c3cc(F)ccc3OCC(F)(F)C(F)(F)F)c2)n[nH]1 | inactive | –
19 | CCCCCCCCCCCO | inactive | –

Experiment: ATG_TGFb_CIS: Attagene CIS-FACTORIAL HepG2 Assay for human Transforming Growth Factor (TGF) (AID 2282967)
Conditions: HepG2 Attagene CIS TGFb reporter, mRNA transcription; actives raise or lower the signal
Procedure, shortened: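 Liver HepG2 line, cis-factorial reporter panel, 24 h dosing. Quantitation: RT-PCR products labeled with 6-FAM, cut with HpaI, resolved by capillary electrophoresis; DMSO-referenced bidirectional analysis.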

Row | Structure (SMILES) | outcome
20 | OCCO | inactive
21 | CCCCCCCCCC(=O)O | inactive
22 | CN1C(=O)CC[C@H]1c1cccnc1 | inactive
23 | CN(C)c1ccc(C(=C2C=CC(=[N+](C)C)C=C2)c2ccc(N(C)C)cc2)cc1 | inactive
24 | Cc1cc(F)ccc1-c1cc(N2CC[C@@H](O)[C@H]2CO)ncc1N(C)C(=O)C(C)(C)c1cc(C(F)(F)F)cc(C(F)(F)F)c1 | inactive
25 | CCO[Si](CCCNC(N)=O)(OCC)OCC | inactive
26 | Cc1oc2c(NC(=O)c3c(Cl)cccc3Cl)cccc2c1C(C)(C)O | inactive
27 | O=C=NCCCCCCN=C=O | inactive
28 | C[C@]12CC[C@@H]3c4ccc(O)cc4CC[C@H]3[C@@H]1CCC2=O | inactive
29 | O=c1ccc2ccccc2o1 | inactive
30 | COc1cccc([C@H](O)C2CCN(CCc3ccc(F)cc3)CC2)c1OC | inactive
31 | Cc1ncc(CO)c(CO)c1O | inactive
32 | COc1ccc2cc(S(=O)(=O)N[C@H](CC(=O)N[C@H](Cc3ccc(CN4[C@H](C)CCC[C@@H]4C)cc3)C(=O)N(C)C(C)C)c3ccc4c(c3)OCO4)ccc2c1 | inactive
33 | O=C(Nc1ccc(Cl)cc1)Nc1ccc(Cl)c(Cl)c1 | inactive
34 | Cc1ccc2oc(CN(Cc3ccccc3)C(=O)Nc3c(F)cc(F)cc3F)c(-c3ccc(Cl)cc3)c2c1 | inactive
35 | CCN(Cc1cccnc1)C(=O)c1cccc(Cl)c1[C@]1(C)C(=O)N(Cc2ccc(OC)cc2OC)c2ccc(Cl)cc21 | inactive
36 | O=C1c2ccccc2C(=O)N1CCc1noc(-c2ccc(CN3CCCCCC3)s2)n1 | inactive

Row | Structure (SMILES) | outcome
37 | Oc1ccccc1 | inactive
38 | CC1(C)NC(=O)N(c2ccc([N+](=O)[O-])c(C(F)(F)F)c2)C1=O | inactive
39 | CN(C)C(=O)C1(N2CCCCC2)CCN(CC[C@@]2(c3ccc(Cl)c(Cl)c3)CN(C(=O)c3ccccc3)CCO2)CC1 | inactive
40 | O=C1O[C@H]([C@@H](O)CO)C(O)=C1O | inactive
41 | c1ccc2n[nH]nc2c1 | inactive
42 | Oc1ccc2ccccc2c1 | inactive
43 | CCOC(=O)O[C@H](C)OC(=O)c1ccc2c(c1)cc(C(=O)NC1CCN(C(C)C)CC1)n2Cc1cc(-c2ccc(Cl)s2)on1 | inactive
44 | CC(=O)N1CCN(c2ccc(OC[C@H]3CO[C@](Cn4ccnc4)(c4ccc(Cl)cc4Cl)O3)cc2)CC1 | inactive
45 | Clc1ccccc1C(c1ccccc1)(c1ccccc1)n1ccnc1 | inactive
46 | COCC(C)OCC(C)OCC(C)O (configuration not stated) | inactive
47 | O=C(O)c1ccccc1C(=O)OCc1ccccc1 | inactive
48 | CC(O)CC(C)(C)O (configuration not stated) | inactive
49 | Cc1ccc(C(C)C)cc1 | inactive
50 | CC(C)(C)c1cc(/C=C2\SC(N)=NC2=O)cc(C(C)(C)C)c1O | inactive
51 | CN1C(=O)N(c2ccccc2Br)Cc2cnc(Nc3ccc4c(c3)OCC(CO)O4)nc21 (configuration not stated) | inactive
52 | Cc1cc2c(cc1C(F)(F)F)N(C(=O)Nc1ccc(Oc3cccnc3C)nc1)CC2 | inactive
